The supplement of paper PMC10849652
About 7,900 targets were measured; listed, in parts, are those with a hit and a random draw of the rest. About 0.6% of all pairs of compound and target were hits.

Key:
Assay in all cases: log2 fold change, soluble protein after heating vs DMSO (PISA); higher = thermal stabilisation; K562 cells, 10 uM, 30 min; active = over 0.2 and 3.5 SD of the protein, either way, in both replicates (recomputed)
[1] = compound: CS(=O)(=O)c1ccc(-c2cnc(N)c(C(=O)Nc3ccccc3)n2)cc1
In short: (§1)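 Soluble protein was quantified by TMTpro 16plex LC-MS/MS after channel sums were equalised. It was obtained as the supernatant after 21,000xg for 90 min from pooled aliquots of K562 cells (2×10^6 cells/mL, 10 μM compound, 30 min) heated for 3 min across 48°C-58°C and extracted in PBS with 0.5% NP-40 at 4°C. Thermal stability values are relative to control samples and come from duplicates. They are given as log2 fold changes.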

crizotinib = compound: C[C@@H](Oc1cc(-c2cnn(C3CCNCC3)c2)cnc1N)c1c(Cl)ccc(F)c1Cl [crizotinib]
In short: as §1

[2] = compound: C[C@@H]1COCCN1C2=NC(=NC(=C2)C3(CC3)S(=O)(=O)C)C4=C5C=CNC5=CC=C4
In short: as §1

[3] = compound: C[C@H](C1=CC=C(C=C1)C(=O)NC2=C3C=CNC3=NC=C2)N
In short: as §1

duvelisib = compound: C[C@H](Nc1ncnc2nc[nH]c12)c1cc2cccc(Cl)c2c(=O)n1-c1ccccc1 [duvelisib]
In short: as §1

gandotinib = compound: Cc1cc(Nc2cc(CN3CCOCC3)c3nc(C)c(Cc4ccc(Cl)cc4F)n3n2)n[nH]1 [gandotinib]
In short: as §1

tozasertib = compound: Cc1cc(Nc2cc(N3CCN(C)CC3)nc(Sc3ccc(NC(=O)C4CC4)cc3)n2)n[nH]1 [tozasertib]
In short: as §1

[4] = compound: Cc1cc(SCc2sc(-c3ccc(C(F)(F)F)cc3)nc2C)ccc1OCC(=O)O
In short: as §1

doramapimod = compound: Cc1ccc(-n2nc(C(C)(C)C)cc2NC(=O)Nc2ccc(OCCN3CCOCC3)c3ccccc23)cc1 [doramapimod]
In short: as §1

ispinesib = compound: Cc1ccc(C(=O)N(CCCN)[C@@H](c2nc3cc(Cl)ccc3c(=O)n2Cc2ccccc2)C(C)C)cc1 [ispinesib]
In short: as §1

bafetinib = compound: Cc1ccc(NC(=O)c2ccc(CN3CC[C@H](N(C)C)C3)c(C(F)(F)F)c2)cc1Nc1nccc(-c2cncnc2)n1 [bafetinib]
In short: as §1

[5] = compound: Cc1cccc(CC(=O)N2CCc3c2ccc(-c2cn(C)c4ncnc(N)c24)c3F)n1
In short: as §1

nilotinib = compound: Cc1cn(-c2cc(NC(=O)c3ccc(C)c(Nc4nccc(-c5cccnc5)n4)c3)cc(C(F)(F)F)c2)cn1 [nilotinib]
In short: as §1

[6] = compound: Cc1nc(Nc2n[nH]c3c2CN(C(=O)N[C@H](CN(C)C)c2ccccc2)C3(C)C)c2sccc2n1
In short: as §1

dasatinib = compound: Cc1nc(Nc2ncc(C(=O)Nc3c(C)cccc3Cl)s2)cc(N2CCN(CCO)CC2)n1 [dasatinib]
In short: as §1

[7] = compound: Cc1ncc(-c2ccnc(Nc3ccc(S(C)(=O)=O)cc3)n2)n1C(C)C
In short: as §1

[8] = compound: Cn1cc(-c2ccc3c(c2)CCN3C(=O)Cc2cccc(C(F)(F)F)c2)c2c(N)ncnc21
In short: as §1

[9] = compound: Cn1cc(-c2ccc3nnc(C(F)(F)c4ccc5ncccc5c4)n3n2)cn1
In short: as §1

tipifarnib = compound: Cn1cncc1[C@@](N)(c1ccc(Cl)cc1)c1ccc2c(c1)c(-c1cccc(Cl)c1)cc(=O)n2C [tipifarnib]
In short: as §1

mubritinib = compound: FC(F)(F)c1ccc(/C=C/c2nc(COc3ccc(CCCCn4ccnn4)cc3)co2)cc1 [mubritinib]
In short: as §1

Measured: log2 fold change

RIC8A isoform 3 (UniProt Q9NPQ8)
inactive: [1] 0.042 | crizotinib -0.085 | [2] -0.036 | [3] 0.094 | duvelisib 0.036 | gandotinib -0.038 | tozasertib 0.177 | [4] 0.193 | doramapimod 0.094 | ispinesib -0.145 | bafetinib 0.042 | [5] -0.062 | nilotinib -0.041 | [6] -0.043 | dasatinib -0.108 | [7] 0.088 | [8] 0.03 | [9] 0.014 | tipifarnib -0.1 | mubritinib -0.095

RAC1 (UniProt P63000)
inactive: [1] -0.094 | crizotinib 0 | [2] -0.04 | [3] -0.06 | duvelisib 0.001 | gandotinib -0.037 | tozasertib 0.065 | [4] -0.044 | doramapimod 0.112 | ispinesib 0.024 | bafetinib 0.184 | [5] -0.017 | nilotinib 0.073 | [6] 0.045 | dasatinib 0.007 | [7] 0.048 | [8] 0.024 | [9] -0.037 | tipifarnib 0.106 | mubritinib 0.026

SCAF11 (UniProt Q99590)
UniProt Q99590, sequence (Q99590 whole entry, looked up): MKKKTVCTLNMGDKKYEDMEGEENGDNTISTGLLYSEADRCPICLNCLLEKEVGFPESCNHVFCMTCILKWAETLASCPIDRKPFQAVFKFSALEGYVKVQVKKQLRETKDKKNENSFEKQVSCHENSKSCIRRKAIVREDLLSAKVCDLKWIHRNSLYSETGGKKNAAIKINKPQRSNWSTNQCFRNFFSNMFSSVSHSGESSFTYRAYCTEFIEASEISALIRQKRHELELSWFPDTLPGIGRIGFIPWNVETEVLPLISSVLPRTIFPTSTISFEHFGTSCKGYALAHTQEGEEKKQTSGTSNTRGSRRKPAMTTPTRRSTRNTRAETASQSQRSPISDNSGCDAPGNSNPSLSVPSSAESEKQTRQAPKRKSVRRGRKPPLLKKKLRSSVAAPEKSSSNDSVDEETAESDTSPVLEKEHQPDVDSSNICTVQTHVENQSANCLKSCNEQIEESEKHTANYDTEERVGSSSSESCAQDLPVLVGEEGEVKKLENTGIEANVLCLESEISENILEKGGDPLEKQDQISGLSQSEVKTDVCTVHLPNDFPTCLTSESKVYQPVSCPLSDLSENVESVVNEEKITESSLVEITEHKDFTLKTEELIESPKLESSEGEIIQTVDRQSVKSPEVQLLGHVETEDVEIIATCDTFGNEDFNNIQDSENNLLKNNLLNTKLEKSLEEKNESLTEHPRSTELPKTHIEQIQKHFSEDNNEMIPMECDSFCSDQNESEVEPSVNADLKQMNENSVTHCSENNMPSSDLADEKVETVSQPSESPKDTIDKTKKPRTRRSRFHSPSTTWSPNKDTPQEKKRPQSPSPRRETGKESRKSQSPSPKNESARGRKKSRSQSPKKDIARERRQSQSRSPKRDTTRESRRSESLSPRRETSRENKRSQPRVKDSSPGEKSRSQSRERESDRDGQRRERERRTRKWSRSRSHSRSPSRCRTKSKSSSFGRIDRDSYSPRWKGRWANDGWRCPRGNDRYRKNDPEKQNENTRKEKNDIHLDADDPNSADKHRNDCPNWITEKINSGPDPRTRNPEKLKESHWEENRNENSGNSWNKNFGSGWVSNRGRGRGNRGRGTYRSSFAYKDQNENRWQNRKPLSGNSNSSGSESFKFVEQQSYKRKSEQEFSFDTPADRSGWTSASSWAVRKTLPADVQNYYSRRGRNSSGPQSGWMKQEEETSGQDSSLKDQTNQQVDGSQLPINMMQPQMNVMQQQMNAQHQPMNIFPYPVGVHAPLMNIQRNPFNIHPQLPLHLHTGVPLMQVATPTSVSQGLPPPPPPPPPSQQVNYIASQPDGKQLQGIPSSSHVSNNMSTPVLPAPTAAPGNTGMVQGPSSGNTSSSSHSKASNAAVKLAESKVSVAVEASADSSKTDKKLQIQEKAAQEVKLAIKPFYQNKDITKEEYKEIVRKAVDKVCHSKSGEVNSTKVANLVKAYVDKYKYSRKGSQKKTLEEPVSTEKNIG
inactive: [1] 0.021 | crizotinib -0.06 | [2] -0.069 | [3] 0.229 | duvelisib -0.069 | gandotinib 0.543 | tozasertib -0.037 | [4] -0.106 | doramapimod -0.05 | ispinesib -0.012 | bafetinib 0.173 | [5] -0.144 | nilotinib 0.078 | [6] -0.007 | dasatinib 0.144 | [7] 0.379 | [8] -0.05 | [9] -0.03 | tipifarnib 0.067 | mubritinib 0.052

SKP1 (UniProt P63208)
UniProt P63208, sequence (P63208 whole entry, looked up): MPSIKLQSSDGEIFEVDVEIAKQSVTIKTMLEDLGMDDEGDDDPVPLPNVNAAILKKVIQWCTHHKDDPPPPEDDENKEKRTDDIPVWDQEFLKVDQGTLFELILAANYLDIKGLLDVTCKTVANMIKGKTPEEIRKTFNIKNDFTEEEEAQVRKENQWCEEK
inactive: [1] -0.052 | crizotinib 0.027 | [2] -0.039 | [3] -0.19 | duvelisib -0.054 | gandotinib -0.035 | tozasertib 0.001 | [4] 0.038 | doramapimod -0.096 | ispinesib 0.089 | bafetinib -0.003 | nilotinib 0.024 | [6] -0.011 | dasatinib 0.007 | [7] 0.012 | [8] 0.047 | [9] -0.017 | tipifarnib -0.06 | mubritinib -0.001
active: [5] 0.289

SERINC3 (UniProt Q13530)
UniProt Q13530, sequence (Q13530 whole entry, looked up): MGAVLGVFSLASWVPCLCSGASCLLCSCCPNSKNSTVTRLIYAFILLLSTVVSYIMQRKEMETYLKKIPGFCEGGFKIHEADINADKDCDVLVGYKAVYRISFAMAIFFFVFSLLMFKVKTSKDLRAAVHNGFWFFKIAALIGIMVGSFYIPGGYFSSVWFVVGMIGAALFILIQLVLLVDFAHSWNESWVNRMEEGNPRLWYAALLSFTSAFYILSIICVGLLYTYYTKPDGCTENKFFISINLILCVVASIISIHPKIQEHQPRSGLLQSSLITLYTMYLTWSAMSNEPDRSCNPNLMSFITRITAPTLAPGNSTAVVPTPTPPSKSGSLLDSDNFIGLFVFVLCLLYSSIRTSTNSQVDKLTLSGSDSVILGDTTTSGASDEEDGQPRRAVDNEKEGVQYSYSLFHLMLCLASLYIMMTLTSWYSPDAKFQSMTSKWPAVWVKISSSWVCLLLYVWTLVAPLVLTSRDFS
inactive: [1] 0.15 | crizotinib -0.228 | [2] 0.017 | [3] 0.225 | duvelisib 0.162 | gandotinib -0.088 | tozasertib 0.046 | [4] 0.096 | doramapimod -0.051 | ispinesib -0.17 | bafetinib -0.031 | [5] -0.035 | nilotinib 0.02 | [6] 0.039 | dasatinib -0.123 | [7] 0.07 | [8] -0.014 | [9] -0.077 | tipifarnib -0.115 | mubritinib 0.009

RHEB (UniProt Q15382)
UniProt Q15382, sequence (Q15382 whole entry, looked up): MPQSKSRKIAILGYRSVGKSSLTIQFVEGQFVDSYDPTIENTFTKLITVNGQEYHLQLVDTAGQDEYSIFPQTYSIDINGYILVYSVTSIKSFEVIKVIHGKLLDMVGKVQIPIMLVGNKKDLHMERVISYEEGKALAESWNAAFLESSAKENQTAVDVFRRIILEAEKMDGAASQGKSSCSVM
inactive: [1] -0.001 | crizotinib 0.038 | [2] 0.096 | [3] -0.041 | duvelisib 0.021 | gandotinib -0.097 | tozasertib -0.025 | [4] -0.009 | doramapimod -0.018 | ispinesib 0.042 | bafetinib 0.01 | [5] 0.004 | nilotinib -0.027 | [6] 0.001 | dasatinib 0.004 | [7] 0.04 | [8] 0.035 | [9] 0.001 | tipifarnib -0.042 | mubritinib 0.004

RBM26 isoform 3 (UniProt Q5T8P6)
inactive: [1] 0.066

SEC24A (UniProt O95486)
UniProt O95486, sequence (O95486 whole entry, looked up): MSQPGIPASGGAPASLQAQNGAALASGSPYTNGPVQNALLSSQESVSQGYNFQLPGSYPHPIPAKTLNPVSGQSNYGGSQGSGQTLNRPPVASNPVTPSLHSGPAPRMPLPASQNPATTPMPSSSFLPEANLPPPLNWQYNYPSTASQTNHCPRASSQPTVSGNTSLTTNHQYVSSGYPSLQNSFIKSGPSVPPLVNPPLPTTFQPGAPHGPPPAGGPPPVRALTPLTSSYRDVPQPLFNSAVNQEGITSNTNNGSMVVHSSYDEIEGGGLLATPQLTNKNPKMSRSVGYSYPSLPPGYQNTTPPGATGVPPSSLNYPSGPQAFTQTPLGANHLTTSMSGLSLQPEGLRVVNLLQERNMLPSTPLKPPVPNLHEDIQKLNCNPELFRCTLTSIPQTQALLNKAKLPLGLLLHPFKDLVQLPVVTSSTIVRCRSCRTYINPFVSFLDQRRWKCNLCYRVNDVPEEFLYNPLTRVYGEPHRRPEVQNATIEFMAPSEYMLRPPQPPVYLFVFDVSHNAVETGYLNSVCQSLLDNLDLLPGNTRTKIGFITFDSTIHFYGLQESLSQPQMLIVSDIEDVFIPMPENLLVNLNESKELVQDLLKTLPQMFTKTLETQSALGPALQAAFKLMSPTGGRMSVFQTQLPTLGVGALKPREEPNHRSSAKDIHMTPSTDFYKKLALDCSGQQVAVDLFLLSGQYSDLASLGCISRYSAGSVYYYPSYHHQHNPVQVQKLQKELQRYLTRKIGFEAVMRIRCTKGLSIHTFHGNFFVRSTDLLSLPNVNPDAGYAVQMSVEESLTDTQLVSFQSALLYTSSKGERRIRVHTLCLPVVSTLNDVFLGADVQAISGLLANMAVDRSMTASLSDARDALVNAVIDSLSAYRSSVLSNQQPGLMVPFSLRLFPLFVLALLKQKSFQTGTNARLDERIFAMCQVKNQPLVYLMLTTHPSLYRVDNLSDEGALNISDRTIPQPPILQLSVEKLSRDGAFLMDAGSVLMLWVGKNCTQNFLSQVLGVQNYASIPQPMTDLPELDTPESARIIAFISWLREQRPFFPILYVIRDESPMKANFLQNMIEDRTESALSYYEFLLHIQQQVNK
inactive: [1] 0.002 | crizotinib -0.001 | [2] 0.075 | [3] 0.001 | duvelisib 0.038 | gandotinib -0.148 | tozasertib 0.018 | [4] 0.084 | doramapimod -0.029 | ispinesib 0.017 | bafetinib -0.018 | [5] 0.041 | nilotinib -0.126 | [6] 0.021 | dasatinib -0.121 | [7] -0.012 | [8] 0.008 | [9] 0.016 | tipifarnib -0.005 | mubritinib 0.017

RPP14 (UniProt O95059)
inactive: [1] -0.048 | crizotinib -0.046 | [2] 0.019 | [3] -0.076 | duvelisib -0.019 | gandotinib -0.119 | tozasertib 0.052 | [4] -0.054 | doramapimod 0.06 | ispinesib 0.03 | bafetinib 0.045 | [5] 0 | nilotinib -0.014 | [6] 0.019 | dasatinib 0.063 | [7] -0.013 | [8] -0.078 | [9] -0.054 | tipifarnib 0.003 | mubritinib -0.084

RAP1GDS1 isoform 5 (UniProt P52306)
UniProt P52306, sequence (P52306 whole entry, looked up): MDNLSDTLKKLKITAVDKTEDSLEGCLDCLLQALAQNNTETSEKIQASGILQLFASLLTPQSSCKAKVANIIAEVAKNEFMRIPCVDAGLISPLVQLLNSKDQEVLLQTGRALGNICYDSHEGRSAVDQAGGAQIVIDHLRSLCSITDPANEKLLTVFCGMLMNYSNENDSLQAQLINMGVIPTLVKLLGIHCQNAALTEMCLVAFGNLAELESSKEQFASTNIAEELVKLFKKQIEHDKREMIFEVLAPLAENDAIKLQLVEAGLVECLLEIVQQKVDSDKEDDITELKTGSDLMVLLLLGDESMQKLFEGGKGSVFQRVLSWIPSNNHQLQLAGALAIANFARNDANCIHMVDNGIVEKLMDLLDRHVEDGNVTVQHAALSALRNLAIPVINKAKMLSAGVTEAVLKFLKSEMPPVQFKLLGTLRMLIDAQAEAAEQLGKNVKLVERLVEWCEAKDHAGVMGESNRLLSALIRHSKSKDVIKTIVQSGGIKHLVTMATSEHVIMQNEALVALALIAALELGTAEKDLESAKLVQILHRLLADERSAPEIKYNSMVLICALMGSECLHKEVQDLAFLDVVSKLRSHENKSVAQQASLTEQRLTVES
inactive: [1] 0.061 | crizotinib -0.062 | [2] 0.08 | [3] 0.009 | duvelisib -0.009 | gandotinib -0.066 | tozasertib 0.079 | [4] 0.036 | doramapimod -0.014 | ispinesib -0.096 | bafetinib 0.097 | [5] 0.07 | nilotinib -0.077 | [6] -0.105 | dasatinib -0.083 | [7] 0.042 | [8] -0.005 | [9] 0.03 | tipifarnib -0.041 | mubritinib 0.026

RDH13 (UniProt Q8NBN7)
UniProt Q8NBN7, sequence (Q8NBN7 whole entry, looked up): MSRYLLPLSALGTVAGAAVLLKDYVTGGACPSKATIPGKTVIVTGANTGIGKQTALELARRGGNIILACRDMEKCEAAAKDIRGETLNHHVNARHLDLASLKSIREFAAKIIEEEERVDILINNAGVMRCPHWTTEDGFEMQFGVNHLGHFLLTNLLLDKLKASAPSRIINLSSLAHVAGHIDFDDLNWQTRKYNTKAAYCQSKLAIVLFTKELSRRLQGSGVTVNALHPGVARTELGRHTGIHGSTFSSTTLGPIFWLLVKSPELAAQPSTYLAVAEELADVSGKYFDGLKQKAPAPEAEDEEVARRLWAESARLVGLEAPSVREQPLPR
inactive: [1] 0.04 | crizotinib -0.231 | [2] 0.161 | [3] -0.019 | duvelisib 0.082 | gandotinib -0.08 | tozasertib -0.101 | [4] 0.029 | doramapimod -0.037 | bafetinib -0.068 | [5] -0.03 | nilotinib 0.011 | [6] -0.044 | dasatinib -0.131 | [7] 0.019 | [8] 0.027 | [9] 0.016 | tipifarnib 0.022 | mubritinib -0.032
active: ispinesib -0.322

SH3GLB2 (UniProt Q9NR46)
UniProt Q9NR46, sequence (Q9NR46 whole entry, looked up): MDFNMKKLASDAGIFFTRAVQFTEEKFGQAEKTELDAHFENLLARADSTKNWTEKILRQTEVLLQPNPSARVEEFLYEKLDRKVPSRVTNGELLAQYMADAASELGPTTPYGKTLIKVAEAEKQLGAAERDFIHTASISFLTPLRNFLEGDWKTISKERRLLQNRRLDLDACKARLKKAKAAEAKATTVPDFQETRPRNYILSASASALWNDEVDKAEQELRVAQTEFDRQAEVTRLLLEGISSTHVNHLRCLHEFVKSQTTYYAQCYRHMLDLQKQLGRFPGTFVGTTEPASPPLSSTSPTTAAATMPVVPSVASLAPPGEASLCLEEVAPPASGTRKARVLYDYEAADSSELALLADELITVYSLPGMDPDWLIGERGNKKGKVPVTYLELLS
inactive: [1] 0.031 | crizotinib -0.104 | [2] -0.101 | [3] 0.013 | duvelisib -0.022 | gandotinib -0.183 | tozasertib 0.014 | [4] 0.073 | doramapimod 0.013 | ispinesib -0.052 | bafetinib -0.029 | [5] 0.044 | nilotinib -0.051 | [6] -0.15 | dasatinib -0.147 | [7] -0.066 | [8] 0.006 | [9] -0.1 | tipifarnib -0.091 | mubritinib 0.098

SAAL1 (UniProt Q96ER3)
inactive: [1] 0.013 | crizotinib -0.129 | [2] 0.047 | [3] 0.008 | duvelisib 0.036 | gandotinib 0.022 | tozasertib -0.044 | [4] 0.019 | doramapimod -0.006 | ispinesib -0.049 | bafetinib -0.102 | [5] 0.047 | nilotinib -0.042 | [6] 0.161 | dasatinib -0.101 | [7] 0.246 | [8] -0.06 | [9] 0 | tipifarnib -0.053 | mubritinib 0.109

SDHC (UniProt Q99643)
UniProt Q99643, sequence (Q99643 whole entry, looked up): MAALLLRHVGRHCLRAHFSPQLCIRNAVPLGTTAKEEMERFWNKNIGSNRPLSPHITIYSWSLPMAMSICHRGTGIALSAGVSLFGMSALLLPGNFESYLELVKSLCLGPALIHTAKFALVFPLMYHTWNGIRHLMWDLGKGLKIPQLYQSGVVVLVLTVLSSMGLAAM
inactive: [1] -0.304 | crizotinib 0.08 | [3] -0.045 | duvelisib 0.155 | gandotinib -0.023 | tozasertib 0.042 | [4] -0.111 | doramapimod -0.086 | ispinesib 0.047 | bafetinib 0 | [5] -0.127 | nilotinib 0.007 | [6] 0.068 | dasatinib 0.028 | [7] -0.056 | [8] -0.011 | [9] -0.024 | tipifarnib 0.211 | mubritinib 0.02
active: [2] 0.457

SART3, A0A499FI31
active: [7] -0.261
inactive: [1] -0.011 | crizotinib 0.097 | [2] 0.049 | [3] -0.124 | duvelisib 0.012 | gandotinib -0.056 | tozasertib 0.078 | [4] 0.051 | doramapimod -0.03 | ispinesib 0.038 | bafetinib -0.057 | [5] 0.039 | nilotinib -0.02 | [6] -0.189 | dasatinib -0.128 | [8] 0.029 | [9] -0.001 | tipifarnib 0.008 | mubritinib 0.024

RRAGC (UniProt Q9HB90)
inactive: [1] 0.016 | crizotinib -0.262 | [2] 0.008 | [3] -0.027 | duvelisib 0.053 | gandotinib 0 | tozasertib -0.061 | [4] -0.039 | doramapimod 0.019 | ispinesib -0.153 | bafetinib -0.07 | [5] -0.054 | nilotinib -0.005 | [6] 0.022 | dasatinib 0.05 | [7] -0.021 | [8] 0.001 | [9] 0.05 | tipifarnib -0.027 | mubritinib 0.031

SEC16A isoform 5 (UniProt O15027)
inactive: [1] -0.032 | crizotinib -0.231 | [2] -0.113 | [3] 0.143 | duvelisib 0.004 | gandotinib 0.087 | tozasertib -0.014 | [4] 0.118 | doramapimod 0.023 | ispinesib -0.119 | bafetinib 0.023 | [5] 0.096 | nilotinib 0.017 | [6] -0.048 | dasatinib -0.169 | [7] 0.021 | [8] -0.006 | [9] -0.051 | tipifarnib 0.012 | mubritinib -0.081
